Results: PubChem BioAssay AID1159580 (chemical genetic matrix, 2015)
Several values for one entry are separate records, joined by “and”; a condition that tells them apart may be missing. Equal entries are not always repeated. The whole screen tested about 5,500 compounds, of which about 2,000 (36%) were called active. About 18% were inconclusive and are not listed. No stated cut-off is given here; in the data, active means normalized growth mostly below about 0.91 (no sharp cut-off); inconclusive means no clear call, values can overlap the other calls; inactive means mostly above about 0.92. This is one part of the list.

Experiment: chemical genetic growth profiling, strain panel (AID 1159580);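 further: tested at 20 µM; growth read once vehicle control cultures reached saturation at 30 °C; 1 = growth at the plate median or of vehicle wells; lower values mean less growth of the strain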
Details: growth OD

Measured: normalized growth

CO[C@H]1[C@H](O)[C@@H](O[C@H]2CC[C@]3(C=O)C4CC[C@]5(C)[C@@H](C6=CC(=O)OC6)CC[C@]5(O)C4CC[C@@H]3C2)O[C@@H](C)[C@@H]1O (some centres not stated)
inactive: S. cerevisiae deletion strains, locus YAL013W, strain DEP1, active compounds read low 0.982 | S. cerevisiae deletion strains, locus YBR021W, strain FUR4, active compounds read low 1.01 | S. cerevisiae deletion strains, locus YBR229C, strain ROT2, active compounds read low 0.959 | S. cerevisiae deletion strains, locus YCL029C, strain bik1, active compounds read low 0.993 | S. cerevisiae deletion strains, locus YDL035C, strain GPR1, active compounds read low 0.986 | S. cerevisiae deletion strains, locus YDL074C, strain BRE1, active compounds read low 1.01 | S. cerevisiae deletion strains, locus YDL101C, strain DUN1, active compounds read low 0.973 | S. cerevisiae deletion strains, locus YDL134C, strain PPH21, active compounds read low 0.986 | S. cerevisiae deletion strains, locus YDL185W, strain tfp1, active compounds read low 0.989 | S. cerevisiae deletion strains, locus YDL192W, strain arf1, active compounds read low 0.99 | S. cerevisiae deletion strains, locus YDR101C, strain arx1, active compounds read low 1 | S. cerevisiae deletion strains, locus YDR150W, strain NUM1, active compounds read low 0.966 | S. cerevisiae deletion strains, locus YDR162C, strain NBP2, active compounds read low 0.978 | S. cerevisiae deletion strains, locus YDR318W, strain mcm21, active compounds read low 1.01 | S. cerevisiae deletion strains, locus YDR388W, active compounds read low 0.999 | S. cerevisiae deletion strains, locus YDR502C, strain sam2, active compounds read low 0.992 | S. cerevisiae deletion strains, locus YEL061C, strain CIN8, active compounds read low 0.984 | S. cerevisiae deletion strains, locus YER110C, active compounds read low 0.973 | S. cerevisiae deletion strains, locus YER155C, strain BEM2, active compounds read low 0.997 | S. cerevisiae deletion strains, locus YER167W, strain BCK2, active compounds read low 0.995 | S. cerevisiae deletion strains, locus YGL078C, strain dbp3, active compounds read low 0.986 | S. cerevisiae deletion strains, locus YGL086W, strain mad1, active compounds read low 0.989 | S. cerevisiae deletion strains, locus YGL248W, strain PDE1, active compounds read low 0.973 | S. cerevisiae deletion strains, locus YGR078C, strain PAC10, active compounds read low 1 | S. cerevisiae deletion strains, locus YGR135W, strain pre9, active compounds read low 1 | S. cerevisiae deletion strains, locus YGR229C, strain SMI1, active compounds read low 0.996 | S. cerevisiae deletion strains, locus YGR252W, strain gcn5, active compounds read low 0.999 | S. cerevisiae deletion strains, locus YHR030C, strain SLT2, active compounds read low 0.987 and 0.975 | S. cerevisiae deletion strains, locus YHR079C, strain IRE1 (second series), active compounds read low 0.99 | S. cerevisiae deletion strains, locus YHR079C, strain IRE1, active compounds read low 0.965 | S. cerevisiae deletion strains, locus YHR094C, strain hxt1, active compounds read low 0.988 | S. cerevisiae deletion strains, locus YHR129C, strain ARP1, active compounds read low 0.996 | S. cerevisiae deletion strains, locus YHR200W, strain rpn10, active compounds read low 0.999 | S. cerevisiae deletion strains, locus YIL066C, strain RNR3, active compounds read low 0.968 | S. cerevisiae deletion strains, locus YIL073C, strain SPO22, active compounds read low 0.994 | S. cerevisiae deletion strains, locus YIL125W, strain kgd1, active compounds read low 0.98 | S. cerevisiae deletion strains, locus YIR030C, strain dcg1, active compounds read low 0.982 | S. cerevisiae deletion strains, locus YJL095W, strain BCK1, active compounds read low 1.04 and 0.973 | S. cerevisiae deletion strains, locus YJL134W, strain LCB3, active compounds read low 0.981 | S. cerevisiae deletion strains, locus YJL168C, strain set2, active compounds read low 0.992 | S. cerevisiae deletion strains, locus YJL187C, strain SWE1 (second series), active compounds read low 0.99 | S. cerevisiae deletion strains, locus YJR043C, strain POL32, active compounds read low 1.01 | S. cerevisiae deletion strains, locus YJR066W, strain TOR1, active compounds read low 0.972 | S. cerevisiae deletion strains, locus YJR075W, strain HOC1, active compounds read low 0.998 | S. cerevisiae deletion strains, locus YKL009W, strain mrt4, active compounds read low 0.943 | S. cerevisiae deletion strains, locus YKL068W, active compounds read low 0.994 | S. cerevisiae deletion strains, locus YKL085W, strain MDH1 (second series), active compounds read low 0.98 | S. cerevisiae deletion strains, locus YKL085W, strain MDH1, active compounds read low 0.98 | S. cerevisiae deletion strains, locus YKL190W, strain CNB1, active compounds read low 0.991 | S. cerevisiae deletion strains, locus YKR001C, strain vps1, active compounds read low 0.993 | S. cerevisiae deletion strains, locus YLR039C, strain RIC1, active compounds read low 0.969 | S. cerevisiae deletion strains, locus YLR058C, strain SHM2, active compounds read low 0.965 | S. cerevisiae deletion strains, locus YLR102C, strain apc9, active compounds read low 0.994 | S. cerevisiae deletion strains, locus YLR113W, strain HOG1, active compounds read low 0.975 | S. cerevisiae deletion strains, locus YLR262C, strain YPT6, active compounds read low 0.972 | S. cerevisiae deletion strains, locus YLR268W, strain sec22, active compounds read low 1.05 | S. cerevisiae deletion strains, locus YLR330W, strain CHS5, active compounds read low 0.982 | S. cerevisiae deletion strains, locus YLR342W, strain FKS1 (second series), active compounds read low 0.998 | S. cerevisiae deletion strains, locus YLR371W, strain rom2, active compounds read low 0.979 | S. cerevisiae deletion strains, locus YLR418C, strain cdc73, active compounds read low 1 | S. cerevisiae deletion strains, locus YML016C, strain PPZ1, active compounds read low 0.987 | S. cerevisiae deletion strains, locus YML032C, strain rad52, active compounds read low 1.01 | S. cerevisiae deletion strains, locus YML124C, strain tub3, active compounds read low 0.989 | S. cerevisiae deletion strains, locus YMR078C, strain ctf18, active compounds read low 0.993 | S. cerevisiae deletion strains, locus YMR223W, strain ubp8, active compounds read low 0.977 | S. cerevisiae deletion strains, locus YMR263W, strain SAP30, active compounds read low 0.987 | S. cerevisiae deletion strains, locus YMR307W, strain GAS1, active compounds read low 0.981 | S. cerevisiae deletion strains, locus YNL067W, strain RPL9B, active compounds read low 1.01 | S. cerevisiae deletion strains, locus YNL128W, strain TEP1, active compounds read low 0.969 | S. cerevisiae deletion strains, locus YNL153C, strain GIM3, active compounds read low 0.994 | S. cerevisiae deletion strains, locus YNL183C, strain NPR1, active compounds read low 0.903 | S. cerevisiae deletion strains, locus YNL233W, strain BNI4, active compounds read low 0.999 | S. cerevisiae deletion strains, locus YNL250W, strain rad50, active compounds read low 0.969 | S. cerevisiae deletion strains, locus YNL271C, strain bni1, active compounds read low 1 | S. cerevisiae deletion strains, locus YNL298W, strain CLA4, active compounds read low 0.992 | S. cerevisiae deletion strains, locus YNL307C, strain MCK1, active compounds read low 0.993 | S. cerevisiae deletion strains, locus YNL322C, strain KRE1, active compounds read low 0.989 | S. cerevisiae deletion strains, locus YNR052C, strain pop2, active compounds read low 1.01 | S. cerevisiae deletion strains, locus YOL006C, strain TOP1, active compounds read low 1.01 | S. cerevisiae deletion strains, locus YOL012C, strain htz1 0.939 | S. cerevisiae deletion strains, locus YOL147C, strain pex11, active compounds read low 0.998 | S. cerevisiae deletion strains, locus YOR061W, strain CKA2, active compounds read low 0.968 | S. cerevisiae deletion strains, locus YOR069W, strain VPS5, active compounds read low 0.988 | S. cerevisiae deletion strains, locus YOR136W, strain idh2, active compounds read low 0.986 | S. cerevisiae deletion strains, locus YOR144C, strain elg1, active compounds read low 0.998 | S. cerevisiae deletion strains, locus YOR184W, strain ser1, active compounds read low 0.981 | S. cerevisiae deletion strains, locus YOR231W, strain MKK1, active compounds read low 0.957 | S. cerevisiae deletion strains, locus YOR316C, strain cot1, active compounds read low 0.985 | S. cerevisiae deletion strains, locus YPL055C, strain LGE1, active compounds read low 0.979 | S. cerevisiae deletion strains, locus YPL241C, strain CIN2, active compounds read low 0.992 | S. cerevisiae deletion strains, locus YPL256C, strain CLN2, active compounds read low 0.948 | S. cerevisiae deletion strains, locus YPR119W, strain clb2, active compounds read low 0.989 | S. cerevisiae deletion strains, locus YPR141C, strain kar3, active compounds read low 0.983 | S. cerevisiae deletion strains, locus YPR163C, strain tif3, active compounds read low 1 | S. cerevisiae deletion strains, locus YPR167C, strain met16, active compounds read low 0.992 | S. cerevisiae deletion strains, strain wtn01, active compounds read low 0.996 | S. cerevisiae strains, strain wild type, active compounds read low 0.978
